High-throughput results: PubChem BioAssay, National Center for Advancing Translational Sciences (NCATS)
The list is not random: actives were taken first. Their share in the collection is about 12%.
Sfp inh – Sfp phosphopantetheinyl transferase inhibition. 3.5% of 310,000 active. Potency, µM, for the others: largest response in the series, negative = inhibition, actives largely listed as inhibitors. Biochemical Sfp PPTase activity, qHTS. AID 1490;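 note: the enzyme is Sfp with the accession as filed and its product quenches rhodamine fluorescence; 0% = enzyme reaction without inhibitor and -100% = no enzyme wells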
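With Hepes-Na pH 7.6 buffer containing 10 mM MgCl2, Sfp (15 nM) modified BHQ-2-YbbR (12.5 uM) using rhodamine-CoA (5 uM). Two reads 30 minutes apart at 525/598 nm yielded each well's rate.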
ALDH1A1 inh – inhibitors of human aldehyde dehydrogenase 1A1; 7.3% of 220,000 active; P00352; Purified ALDH1A1, NADH fluorescence, propionaldehyde substrate; Potency, µM (series often up to 75.3 µM), for the others: at the highest dose activity, negative = inhibition, usual class: inhibitors; AID 1030; active = well fitted inhibition curve with a large enough effect, not every such curve was filed as active; inconclusive = small, poorly fitted or top-dose-only effect, or another doubt; inactive = no such curve, though single readings can be large or run the other way;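 note: plate controls were no enzyme wells and a reference inhibitor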
PLK1 PBD block – blocks phosphopeptide binding to human PLK1 polo-box domain; P53350; Plk1 PBD binding of FITC phosphopeptide, fluorescence polarization; Potency, µM, for inactives: max response, negative = inhibition, actives largely listed as inhibitors; 2.8% of 360,000 active; AID 720504; note: series mostly up to about 57 µM; nearly all actives have a fitted effect of over 65% in size
VP16 counter – Gal4-VP16 reporter inhibition counter-screen. Drosophila S2 Gal4-VP16 UAS-luciferase, luminescence, 20 h. 3.5% of 310,000 active. Potency, µM (highest dose often 53.6 µM), without a hit: at the highest dose activity, negative = inhibition, usual class: inhibitors;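 note: Gal4-VP16 expression switched on by copper sulfate through the metallothionein promoter; nearly all actives have a fitted effect of over 50% in size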
RORg inh – ROR gamma (mouse) transcription inhibition. P51450. Drosophila S2 Gal4-RORgamma UAS-luciferase reporter, 20 h. Potency, µM (highest dose often 53.6 µM), inactives show top-dose activity change, negative = inhibition, usual class: inhibitors. 5.4% of 310,000 active; note: nearly all actives have a fitted effect of over 60% in size
Target sequence (P51450 whole entry, looked up, the tested form may be a part): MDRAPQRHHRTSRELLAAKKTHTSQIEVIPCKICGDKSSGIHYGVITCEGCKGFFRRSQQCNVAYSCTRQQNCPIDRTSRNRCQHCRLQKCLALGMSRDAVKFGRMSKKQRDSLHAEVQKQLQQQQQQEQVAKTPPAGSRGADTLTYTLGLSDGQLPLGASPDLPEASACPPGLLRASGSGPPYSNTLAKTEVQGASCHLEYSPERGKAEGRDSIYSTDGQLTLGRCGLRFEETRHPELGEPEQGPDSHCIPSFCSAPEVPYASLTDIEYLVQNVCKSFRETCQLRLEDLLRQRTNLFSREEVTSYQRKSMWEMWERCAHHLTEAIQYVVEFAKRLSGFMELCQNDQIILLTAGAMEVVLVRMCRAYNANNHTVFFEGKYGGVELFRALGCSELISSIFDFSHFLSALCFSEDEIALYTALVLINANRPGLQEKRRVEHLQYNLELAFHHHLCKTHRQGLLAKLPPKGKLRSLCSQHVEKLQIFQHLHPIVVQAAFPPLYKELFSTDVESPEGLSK
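Stable Schneider cell line, Gal4 DNA-binding domain fused to ROR gamma, UAS-luciferase. Cmpd 1 hr RT → CuSO4 700 uM final → 20 hr RT → luciferase reagent 10 min → luminescence.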
Starred values were filed as active, the others as inactive; u = inconclusive; x = no result given; [ ] = remark or other dose. Unless noted, calls come from the whole dose curve; as a rule, active = well fitted curve in the direction sought with a large enough effect; inconclusive = small, poorly fitted or top-dose-only effect, or another doubt; inactive = no such curve, though single readings can be large; an effect the other way counts as inactive or inconclusive. Unless noted, % is set by controls: 0 for no effect and ±100 for the full control effect; potency is the fitted concentration of half-maximal effect.

SMILES | Sfp inh | ALDH1A1 inh | PLK1 PBD block | VP16 counter | RORg inh
O=C(O)COc1ccccc1/C=C1\SC(=O)N(Cc2ccc(F)cc2)C1=O | -4% | -6% | -25% | 2% | 5%
O=C(Nc1ccccn1)c1ccco1 | 15% | 5% | -6% | 3% | 6%
NC(=O)c1ccc(NC(=O)COC(=O)c2cc3ccccc3cc2O)cc1 | x | x | 0% | x | x
CCN(c1ccc(NC(=O)COC(=O)CCc2cc(OC)c(OC)c(OC)c2)cc1)C(C)C | 17% | 18µM* | -1% | -2% | u
O=C(NNS(=O)(=O)c1ccc(F)cc1)c1cnn(-c2ccccc2)c1C(F)(F)F | 3% | x | -6% | 13µM* | u
CCN(C)C1CN(Cc2cn(Cc3cc(C)cc(C)c3)nn2)S(=O)(=O)C1 (centres undefined) | x | x | -7% | x | x
O=c1ccc2cccc([N+](=O)[O-])c2[nH]1 | x | x | -3% | x | x
O=C(O)C1C2C=CC(O2)C1C(=O)Nc1ccc(S(=O)(=O)Nc2ccccc2)cc1 (centres undefined) | -91% | 1.1µM* | -23% | u | u
C[C@](O)(C(=O)Nc1ccc(S(=O)(=O)c2ccccc2)cc1)C(F)(F)F | -12% | 3% | x | 1% | 22%
COc1ccccc1Cc1c(-c2ccco2)nc2ccc(Br)cn12 | x | x | 13µM* | x | x
Cc1ccc(OCc2nnnn2-c2ccccc2)cc1 | 14% | -11% | 3% | 15% | -29%
O=C(NCC1CCOCC1)c1ccc(-c2ccc(F)c(F)c2)c2ccoc12 | x | x | 3% | x | x
COc1ccccc1N=Cc1nc(-c2ccccc2)oc1OC(C)=O | -10% | 7.1µM* | u | u | u
Cc1csc(NC(=O)C(NS(=O)(=O)c2ccc(Br)s2)c2ccccc2)n1 (centres undefined) | 7% | -13% | -9% | u | 13µM*
COC(=O)/C=C\c1cc(O)ccc1O | 50µM* | u | x | 11µM* | 14µM*
CC(/C=N/N1CCN(c2ccccc2)CC1)=C\c1ccccc1 | 4% | 2% | -5% | 4% | 16%
COc1ccc(NC(=O)C2Cc3c(-c4cccc(NC(C)=O)c4)ccnc3O2)cn1 (centres undefined) | x | x | -3% | x | x
COc1ccc(N=C2NN=C(c3ccc4c(c3)OCCO4)CS2)cc1 | u | 25µM* | 27µM* | 24% | 6%
COc1ccc(-c2csc3[nH]c(=S)n(-c4ccccc4)c(=O)c23)cc1OC | -25% | -14% | u | 3.2µM* | 2.5µM*
C#CC(=O)CC1(CN(Cc2ccccc2)C(=O)OC(C)(C)C)CCCCC1 | x | x | 12µM* | x | x
CCn1c2ccccc2c2nn(C)c(=N)nc21 | 11% | 8% | 0% | -6% | -9%
Cc1nn(-c2ccccc2)c(Cl)c1/C=C1\SC(=S)NC1=O | u | u | u | -5% | u
N#Cc1cnn(-c2nc3sc4c(c3c(=O)[nH]2)CCCC4)c1N | 14% | 2% | -17% | -14%[0.365 µM] | 2.8µM*
CC(C)(C)c1ccc(/C=N/NC(=S)NCc2ccccc2)cc1 | 14% | 10% | -4% | 1.1µM* | 0.79µM*
O=C(CCCSc1ccccc1)Nc1nc(-c2ccco2)c(-c2ccco2)s1 | 16µM* | u | -17% | u | -27%
O=C(N/N=C/c1ccccc1O)C1CC(=O)N(c2ccc(F)cc2)C1 (centres undefined) | 6% | x | -5% | 6.3µM* | 2.8µM*
CC1(C)CCCC2(C)C(OCCO)=CC(=O)C=C12 (centres undefined) | x | x | -15% | x | x
O=C(Nc1ccn(C2CCC(CO)O2)c(=O)n1)c1ccccc1 (centres undefined) | x | x | -5% | x | x
CCOC(=O)N1CCN(C(=O)CSCC(=O)Nc2nc(-c3ccc(-c4ccccc4)cc3)cs2)CC1 | 7% | u | -1% | 6.3µM* | u
